Assay results: ChEMBL document CHEMBL1201862, “PubChem BioAssay data set” (2004); call rule not given here
These assays gave more results; the selection is not random.

molecular target: T1, Protein RecA (Mycobacterium tuberculosis) (UniProt P9WHJ3); assay: M. tuberculosis H37Rv growth inhibition, dose response, strain H37Rv (AID 489010); format: functional;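 note: whole Mycobacterium tuberculosis cells grown in culture and not purified RecA protein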
T1 sequence (whole entry): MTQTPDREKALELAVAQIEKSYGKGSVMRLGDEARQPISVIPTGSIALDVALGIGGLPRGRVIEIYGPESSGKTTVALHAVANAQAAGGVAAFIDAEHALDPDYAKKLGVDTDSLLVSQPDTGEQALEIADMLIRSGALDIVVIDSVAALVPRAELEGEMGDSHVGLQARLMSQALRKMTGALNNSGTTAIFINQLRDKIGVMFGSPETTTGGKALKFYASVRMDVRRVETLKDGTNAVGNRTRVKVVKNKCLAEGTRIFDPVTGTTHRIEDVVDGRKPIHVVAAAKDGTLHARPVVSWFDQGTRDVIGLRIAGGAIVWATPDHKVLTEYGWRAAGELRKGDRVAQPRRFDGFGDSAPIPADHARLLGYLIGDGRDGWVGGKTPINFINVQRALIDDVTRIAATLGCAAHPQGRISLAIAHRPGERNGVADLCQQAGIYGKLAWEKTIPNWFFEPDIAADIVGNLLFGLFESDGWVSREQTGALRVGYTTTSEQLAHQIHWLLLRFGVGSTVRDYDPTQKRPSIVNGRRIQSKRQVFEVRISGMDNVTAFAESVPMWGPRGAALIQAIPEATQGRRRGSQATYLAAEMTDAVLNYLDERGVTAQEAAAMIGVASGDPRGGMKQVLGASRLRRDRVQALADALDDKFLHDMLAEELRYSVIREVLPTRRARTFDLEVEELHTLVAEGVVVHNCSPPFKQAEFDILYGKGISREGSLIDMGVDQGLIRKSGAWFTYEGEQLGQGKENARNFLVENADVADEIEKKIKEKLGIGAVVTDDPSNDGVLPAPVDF

| Compound | IC90 |
| --- | --- |
| Cn1nc(-c2ccccn2)nc2c(=O)n(C)c(=O)nc1-2 | 22.3 µM (active) |
| O=C(CCl)N1c2ccccc2OCC1c1ccccc1 (stereo not drawn) | 4.03 µM (active) |
| C=CCOc1ccccc1CN(C(=O)CCl)c1ccc2c(c1)OCO2 | 8.42 µM (active) |
| Cc1sc2ncnc(Sc3nnnn3-c3ccccc3)c2c1C | > 100 µM (active) |
| COc1ccc(C(=O)c2c(C(F)(F)F)oc3c2C(=O)c2ccccc2C3=O)cc1OC | 13.8 µM (active) |
| COc1ccc2nc(C)cc(Sc3nc4ccccc4s3)c2c1 | > 100 µM (active) |
| CC(C)(C)c1csc(Sc2ccc([N+](=O)[O-])cn2)n1 | > 100 µM (active) |
| CCn1nc(/C=C/c2ccccc2)nc2c(=O)n(C)c(=O)nc1-2 | 15.4 µM (active) |
| COC(=O)c1sc(-c2ccc(Cl)cc2)cc1NC(=O)/C=C/C(=O)O | > 100 µM (active) |
| CC(CCc1ccccc1)NC(=O)COC(=O)c1cc(NS(=O)(=O)c2ccc(Cl)c([N+](=O)[O-])c2)ccc1O (stereo not drawn) | > 100 µM (active) |
| Cc1ccc(N(C(=O)CCl)C(C(=O)NC2CCCCC2)c2cccnc2)cc1C (stereo not drawn) | 30.1 µM (active) |
| COc1cc(NCCCCCCCN)c2ncccc2c1 | 57.8 µM (active) |
| O=C(NC1=C(NC2CCS(=O)(=O)C2)C(=O)c2ccccc2C1=O)c1ccccc1 (stereo not drawn) | > 100 µM (active) |
| COc1ccc(N(C(=O)CCl)C(C(=O)NCCc2ccccc2)c2cccs2)cc1 (stereo not drawn) | 22.9 µM (active) |
| Cn1nc(-c2ccc(Cl)cc2)nc2c(=O)n(C)c(=O)nc1-2 | 20 µM (active) |
| Cc1nn(-c2ccccc2)c(Cl)c1CN(C(=O)CCl)c1ccc(Cl)cc1 | 8.54 µM (active) |
| CC(C)(C)C1CCc2sc(C(=O)NNC(=O)CCl)cc2C1 (stereo not drawn) | 33.3 µM (active) |
| Cc1ccc(C)c(Sc2ccc(NC(=O)CCl)cc2)c1 | > 100 µM (active) |
